Laboratory results published in PubChem BioAssay AID588520 (NMMLSC, 2011).
About 65 (4%) of roughly 1,700 compounds were called active. Only a sample is shown. A number with no mark means an inactive call. Cut-off read from the data, not from the text of the source: active = Nile Red retention ratio vs DMSO above about 190%; inactive = the rest.

Each molecule was assayed on Candida albicans drug resistance protein 2 (Cdr2) efflux pump, expressed in S. cerevisiae (assay: Cdr2 pump blockade via Nile Red retention – S. cerevisiae AD/CaCDR2, flow cytometry, cherry pick 1, singleplex, confirmation (AID 588520;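 note: higher ratio means more blocking of Cdr2 efflux of the dye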)). Conditions: at 10 µM, stronger effect = higher value.

Row | Structure (SMILES) | Nile Red retention ratio vs DMSO
1 | COc1ccc(NC(=S)N2CCc3cc(OC)c(OC)cc3C2)cc1 | 99.3%
2 | CCNc1c(NS(=O)(=O)c2ccc(C3CCCCC3)cc2)c(=O)oc2ccccc12 | 98.7%
3 | CCCc1nnc(SCC(=O)Nc2ccc(C(=O)OCC)cc2)o1 | 133%
4 | COc1cccc(NC(=O)CN(C)C(=O)/C=C/c2cc(OC)ccc2OC)c1 | 97.5%
5 | COc1ccc(C(=O)NC2CC(C)(C)Cc3c2cnn3-c2ccccc2)c(OC)c1 (centres undefined) | 100%
6 | COc1ccc(C(=O)C2CCCN(Cc3cccn3-c3ccccn3)C2)c(C)c1 (centres undefined) | 98.5%
7 | CCOC(=O)c1c(NC(=S)NC(=O)c2ccco2)sc2c1CCCC2 | 95.4%
8 | O=C(/C=C/c1c(Cl)cccc1Cl)NCc1ccccc1 | 102%
9 | O=C(CSc1nnc(-c2cccnc2)n1Cc1ccco1)c1ccc(Cl)c(Cl)c1 | 107%
10 | O=C(OCc1ccc(-c2ccccc2)cc1)c1cccc(O)c1 | 108%
11 | CC12CCC(C(=O)N(c3cccc(Cl)c3)C1=O)C2(C)C (centres undefined) | 110%
12 | CSCCC(NS(=O)(=O)c1ccc(C)cc1)C(=O)N1CCCC1 (centres undefined) | 89.3%
13 | Cc1ccc(/C=C(\C#N)C(=O)Nc2cccc3ncccc23)o1 | 93%
14 | CCCCN1C(=O)/C(=C/C=C2/C=Cc3ccccc3N2CC)SC1=S | 108%
15 | Cc1ccc(Cn2c(C)nc3c(c2=O)c2nc4ccccc4nc2n3Cc2ccco2)cc1 | 104%
16 | CC(/C=C/c1ccccc1)=N\NC(=O)C1CC1(C)c1ccccc1 (centres undefined) | 94%
17 | O=C(Cc1ccc(Br)cc1)N1CCN(c2ccccn2)CC1 | 85.2%
18 | CC[n+]1cc(C)ccc1/C=C/c1ccc(N(C)C)cc1 | 118%
19 | Cc1ccc(OCc2cc(C(=O)N(C)CCc3ccccc3)no2)cc1C | 97.7%
20 | O=C(CCCCCn1c(=O)[nH]c2ccccc2c1=O)NCCc1c[nH]c2ccccc12 | 96.3%
21 | COc1ccccc1CSc1ncc(-c2ccc([N+](=O)[O-])cc2)[nH]1 | 87.5%
22 | COc1ccc(C(=O)NC(=S)Nc2ccc(N3CCCC3)cc2)cc1OC | 95.1%
23 | COc1ccc(C(=O)NC2CCCc3c2cnn3-c2cccc(C)c2C)c(OC)n1 (centres undefined) | 93.2%
24 | Cc1nn(C)cc1N1C(=O)c2cccc3c(N)ccc(c23)C1=O | 106%
25 | CC(C)C(=O)N1CCC2(CC1)Oc1ccc(F)cc1C(=O)C21CC(c2ccccc2)=NO1 (centres undefined) | 102%

Row | Structure (SMILES) | Nile Red retention ratio vs DMSO
26 | CCCCCC(=O)Nc1ccc(C(=O)N/N=C/c2ccc([N+](=O)[O-])cc2)cc1 | 105%
27 | CN(C)S(=O)(=O)c1cc(C(=O)Nc2ccn(C)n2)c(Cl)cc1Cl | 99.3%
28 | O=C(CNC(=O)c1ccc(-c2ccccc2)cc1)OCc1ccc(Cl)cc1 | 120%
29 | CN1CCN(S(=O)(=O)c2ccc(NC(=S)NC(=O)C3CC3)cc2)CC1 | 103%
30 | COc1ccc(-c2sc3ccccc3c2-c2ccc(OCCN3CCOCC3)cc2)cc1 | 101%
31 | CCCCOc1ccc(C(=O)NCC(=O)OCC(=O)c2c(N)n(C)c(=O)n(C)c2=O)cc1 | 103%
32 | Cc1cc(C)cc(NC(=O)C(OC(=O)c2ccc(O)cc2)c2ccccc2)c1 (centres undefined) | 101%
33 | O=C(Cn1c(COc2ccccc2)nc2ccccc21)Nc1cc(Cl)c(Cl)cc1Cl | 110%
34 | NNC(=O)COc1ccc(C2SCCS2)cc1 | 98.5%
35 | CCNC(=O)c1c(O)c2cccc3c2n(c1=O)CC3 | 107%
36 | CCOc1ccccc1/C=c1\sc2nc(-c3ccco3)nn2c1=O | 116%
37 | Cc1nc2c(C(=O)NCc3ccc4c(c3)OCO4)c[nH]n2c(=O)c1Cc1ccccc1F | 108%
38 | CCn1c(/C=C/c2ccc([N+](=O)[O-])o2)nc2ccccc2c1=O | 212% (active)
39 | CCOc1ccc(C2/C(=C(/O)c3ccc4c(c3)CC(C)O4)C(=O)C(=O)N2CCCn2ccnc2)cc1 (centres undefined) | 94.1%
40 | Cc1cc(/C=N/NC(=O)CC2(C)OCCO2)c(C)n1-c1ccc(Cl)c(Cl)c1 | 101%
41 | Cc1cc(C(=O)Nc2ccc(C)c(S(=O)(=O)N3CCOCC3)c2)c2ccccc2n1 | 83.1%
42 | O=S(=O)(c1ccccc1)N1CCc2ccccc21 | 83.1%
43 | O=C(NCc1ccccc1)C(=O)NCC1OCCN1S(=O)(=O)c1ccc(Br)cc1 (centres undefined) | 84.8%
44 | C[n+]1ccc(/C=C/c2c[nH]c3ccccc23)cc1 | 140%
45 | Cc1nn(C)cc1C(=O)Nc1ccccc1Br | 104%
46 | COc1ccc(S(=O)(=O)N2CCOC2CNC(=O)C(=O)NCc2ccc(F)cc2)cc1 (centres undefined) | 114%
47 | CCc1ccc(NC(=O)Cn2ncn3c(cc4ccccc43)c2=O)cc1 | 101%
48 | CC1CCc2c(sc(NC(=O)c3ccc(Cn4cc(Br)cn4)o3)c2C(N)=O)C1 (centres undefined) | 108%
49 | COc1ccc2[nH]c3c(C)c4cc[n+](C)cc4c(C)c3c2c1 | 97.2%
